A selection: hits, their analogues and other compounds. The true share with any hit is near 5.9%.
TGFb SMAD3 inh: inhibitors of TGF-b signaling | HepG2 CAGA-GFP TGF-b/SMAD3 reporter, GFP fluorescence, 18 h; TGF-beta stimulated, 500 pg/mL final | Potency, µM (top dose mostly 46.1 µM), hits mostly inhibitors | 410,000 compounds, 1.2% hits; note: nearly all actives have a fitted effect of over 65% in size
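HEPG2 CAGA-GFP, 1000 cells/well; 2 h settle, 37 C; cpd via pin tool; TGF-b 500 pg/mL final; 18 h, 37 C; GFP imaging ex488/em500-530; %Activity normalised to -TGF-b and +DMSO controls; CRC fit, curve class.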
ATXN2 expr inh: reduces ATXN2 reporter expression in HEK-293 cells; HEK-293 ATXN2-luciferase reporter, luminescence, 24 h; Potency, µM (titrated, usually from 57 µM), usual class: inhibitors; 360,000 compounds, 0.72% hits; AID 1745845; note: nearly all actives have a fitted effect of over 55% in size
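ATXN2-luciferase reporter cells (luciferase flanked by upstream and downstream ATXN2 gene portions) were treated 24 h at 37 °C with compounds at up to 57 uM. SteadyGlo luminescence gave expression; GF-AFC fluorescence gave viability.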
S2 tox: viability counter-screen for ATXN expression inhibitors | S2 cells (HEK-293 line with an ATXN2-luciferase reporter) viability, CellTiter-Fluor protease fluorescence, 24 h | Potency, µM (series often up to 56.7 µM), actives largely listed as cytotoxic | 400,000 compounds, 0.49% hits; note: nearly all actives have a fitted effect of over 40% in size
KB-V1 cytotox: kills drug-selected multidrug resistant KB-V1 cells; KB-V1 MDR cells viability, CellTiter-Glo, 72 h; Potency, µM (titrated, usually from 46.1 µM), most hits filed as cytotoxic; 400,000 compounds, 3.4% hits; AID 1347076; note: nearly all actives have a fitted effect of over 60% in size
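Cytotoxicity via CellTiter-Glo luminescence after 72 h compound exposure at 37 degrees C. Cells: drug-selected KB-V1 line, DMEM phenol-red free plus 10% FBS. Compounds tested at multiple concentrations; normalized data fitted to concentration-effect curves.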
HepG2 tox: counter-screen for TGF-b inhibitors: cytotoxicity in HepG2 cells. HepG2 CAGA-GFP viability, ATP luminescence, 18 h. Potency, µM (titrated, usually from 46.1 µM), most hits filed as cytotoxic. 410,000 compounds, 0.76% hits. AID 588856
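CellTiter-Glo luminescence gave cytotoxicity after 18 hours at 37 degrees C. The cells were HepG2 CAGA-GFP in 1% FBS DMEM, stimulated with 500 pg/mL TGF-beta after compound addition. %Activity was normalised to no-cell wells (complete cell-killing) and DMSO (no toxicity), and curves were fitted and classified.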
KB-3-1 tox: KB-3-1 parental cell cytotoxicity. KB-3-1 viability, CellTiter-Glo ATP luminescence, 72 h. Potency, µM (titrated, usually from 46.1 µM), most hits filed as cytotoxic. 400,000 compounds, 1.4% hits; note: nearly all actives have a fitted effect of over 60% in size
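Here the drug-naive KB-3-1 line serves as comparator for MDR sub-line selectivity; cells received compound titrations, 72 h at 37 °C, then CellTiter-Glo readout.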
Of the large screens only hits and unclear results are named; the others gave an inactive call; ! = not active in a repeat. Calls come from the whole dose curve; as a rule, active = well fitted curve in the direction sought with a large enough effect; inconclusive = small, poorly fitted or top-dose-only effect, or another doubt; inactive = no such curve, though single readings can be large; an effect the other way counts as inactive or inconclusive.

Cc1cccc(S(=O)(=O)Nc2ccc(-c3nc4ccc(C)cc4s3)cc2)c1	TGFb SMAD3 inh 13µM
O=C(NCc1ccc2c(c1)OCO2)c1ccc(CS(=O)(=O)c2cccc(C(F)(F)F)c2)o1	S2 tox inconclusive, KB-V1 cytotox 18µM
CN(C(=O)CSc1nc2ccccc2n1CC(=O)NCc1ccc(F)cc1)c1ccc(F)cc1	TGFb SMAD3 inh inconclusive
O=C1c2ccccc2C(=O)N1CC1CCCO1 (stereo not given)	HepG2 tox 3.5µM, KB-3-1 tox inconclusive
CC(=O)Nc1cccc(Oc2cc(C#N)c(C#N)cc2N2CCCCCC2)c1	TGFb SMAD3 inh inconclusive, S2 tox inconclusive, KB-V1 cytotox 23µM, KB-3-1 tox inconclusive
COc1ccc(CC(N)c2csc(Nc3ccccn3)n2)cc1 (stereo not given)	TGFb SMAD3 inh inconclusive, ATXN2 expr inh inconclusive, S2 tox inconclusive
CCCN(CCC)C(=O)Cn1c(=O)n(-c2ccc(CC)cc2)c(=O)c2c3c(sc21)CCC3	none
Cn1cc(-c2csc(C(C)(O)c3cccnc3)n2)cn1 (stereo not given)	HepG2 tox 2.2µM
COc1ccc(C(=O)N2CCOC2CNC(=O)C(=O)NCc2ccc(Cl)cc2)cc1 (stereo not given)	KB-V1 cytotox 23µM
COc1cccc(-c2cc3c(c(OC)c2)OCCN(Cc2cccn2-c2ccccn2)C3)c1	none (no result: TGFb SMAD3 inh, ATXN2 expr inh, KB-V1 cytotox, HepG2 tox, KB-3-1 tox)
CCCc1nn(C)c(C(=O)Nc2ccccc2)c1Cl	S2 tox inconclusive, KB-V1 cytotox 18µM
COC(=O)c1c(Oc2ccc(C(C)=O)cc2)nnc(-c2ccccc2)c1-c1ccccc1	TGFb SMAD3 inh inconclusive, ATXN2 expr inh inconclusive, S2 tox inconclusive, KB-3-1 tox inconclusive
CCn1c(SC)nc2cc(S(=O)(=O)N3CCCCC3)ccc21	KB-3-1 tox 21µM
O=C(NC(=S)Nc1ccccc1N1CCCC1)c1ccc(-c2cccc([N+](=O)[O-])c2)o1	KB-V1 cytotox 16.4µM, KB-3-1 tox inconclusive
Cc1ccc(OCCNC(=O)c2cccc(S(=O)(=O)NCc3ccccc3)c2)cc1	KB-V1 cytotox 8.2µM, KB-3-1 tox 4.6µM
COc1ccc(C2c3cc4c(cc3OC(N3CCOCC3)C2C)OCO4)c(OC)c1 (stereo not given)	TGFb SMAD3 inh inconclusive, S2 tox inconclusive, KB-V1 cytotox inconclusive, KB-3-1 tox 4.6µM
Cc1ccc(NC(=O)CN2c3cccc4cccc(c34)S2(=O)=O)cc1	TGFb SMAD3 inh inconclusive, KB-V1 cytotox 23.1µM
CC(C)C1N=C(c2ccc3c(c2)OCO3)CC(c2ccccc2O)N1 (stereo not given)	TGFb SMAD3 inh inconclusive, ATXN2 expr inh inconclusive, S2 tox 28.2µM, KB-V1 cytotox inconclusive, KB-3-1 tox inconclusive
CC(=O)c1ccc(OCCCC(=O)Nc2ccc(Cl)c(S(=O)(=O)N3CCOCC3)c2)cc1	TGFb SMAD3 inh inconclusive, KB-3-1 tox inconclusive (no result: ATXN2 expr inh)
O=C1CCCC2=C1C(c1ccc(OS(=O)(=O)c3ccc(Cl)cc3)cc1)C1=C(CCCC1=O)O2	ATXN2 expr inh inconclusive, KB-V1 cytotox 4.6µM, KB-3-1 tox inconclusive
O=C(Nc1ccccc1)c1nc[nH]c1C(=O)NCCN(CCNC(=O)c1[nH]cnc1C(=O)Nc1ccccc1)CCNC(=O)c1[nH]cnc1C(=O)Nc1ccccc1	TGFb SMAD3 inh 20µM, KB-3-1 tox inconclusive
C/C(=C\c1ccc(N)cc1)c1nc2ccccc2[nH]1	none
N#CC1=C(SCC(=O)NCc2ccccc2)NC(=O)CC1c1ccco1 (stereo not given)	none
Cc1c(CN2CCC(C(=O)Nc3cccc(-c4cccc(Cl)c4)c3)CC2)cnn1C	TGFb SMAD3 inh inconclusive, S2 tox inconclusive (no result: ATXN2 expr inh)
O=[N+]([O-])c1cc(C(F)(F)F)ccc1N1CCN(S(=O)(=O)c2ccc3ccccc3c2)CC1	TGFb SMAD3 inh inconclusive, KB-V1 cytotox 5.2µM, KB-3-1 tox 18µM
O=C(Nc1nc2ccccc2[nH]1)C1CCN(C(=O)c2ccc(F)cc2)CC1	none
COc1ccc(/C=N/NC(=O)C(C)n2cnc3ccccc3c2=O)cc1 (stereo not given)	none
Cc1ccc(C(=O)c2cc([N+](=O)[O-])ccc2N2CCOCC2)cc1C	TGFb SMAD3 inh inconclusive, S2 tox inconclusive, KB-V1 cytotox 3.7µM, KB-3-1 tox 16µM
CCOc1ccc(OCCNC(=O)c2ccc3c(c2)nnn3CC)cc1	KB-V1 cytotox 23µM
Oc1ccc(Br)cc1-c1cc(-c2ccccc2)n[nH]1	none
COc1ccc(Cn2c(=O)c3cccnc3n(CC(=O)Nc3c(C)cc(C)cc3C)c2=O)cc1	none
Cc1cccc(Nc2nc(N3CCN(C)CC3)nc(N)c2[N+](=O)[O-])c1	S2 tox inconclusive, KB-V1 cytotox 7.31µM
CCCCn1c(=O)nc2n(-c3ccccc3C)c3ccccc3cc-2c1=O	TGFb SMAD3 inh inconclusive, KB-V1 cytotox 10µM
COc1cccc(Cn2c(=O)n(CCc3ccccc3)c(=O)c3c2c2cc(OC)ccc2n3C)c1	none
CCOC(=O)/C(=N\Nc1ccccc1Cl)N1CCN(C)CC1	KB-V1 cytotox inconclusive
CCCCNC(=O)CN1CCN(c2ccc(NC(=O)c3ccc(OC)cc3)cc2C(=O)O)CC1	none
CCc1nc2cc(C(=O)N(C)CC3COCCO3)cc(NC(=O)c3ccccc3OC)c2n1C (stereo not given)	none (no result: TGFb SMAD3 inh, ATXN2 expr inh, KB-V1 cytotox, HepG2 tox, KB-3-1 tox)
Fc1ccc(CCNc2ncnc3nc[nH]c23)cc1	none (no result: ATXN2 expr inh, S2 tox)
COc1cc2c(NC3CCN(C)CC3)nc(N3CCCN(C)CC3)nc2cc1OCCN(C)CCN(C)C	none (no result: ATXN2 expr inh, S2 tox)
COc1ccc(Oc2nc3c(C)cccn3c(=O)c2/C=C(\C#N)c2nc3ccccc3[nH]2)cc1	none (no result: TGFb SMAD3 inh, ATXN2 expr inh, S2 tox, KB-V1 cytotox, KB-3-1 tox)
Cc1ccc(NC(=O)N2CCN(C/C=C/c3ccccc3)CC2)cc1	none
O=C(c1ccc2c(=O)n(-c3ccccc3)c(=S)[nH]c2c1)N1CCN(c2ccccc2)CC1	TGFb SMAD3 inh inconclusive
Cc1c(C(=O)O)c(O)cc2c1C(=O)c1c(O)c([C@@H]3O[C@H](CO)[C@@H](O)[C@H](O)[C@H]3O)c(O)c(O)c1C2=O	S2 tox 18µM
